This is an account of results in PubChem BioAssay (NCATS).

The nature of test [1]: Cytometric Cell-Based qHTS for Inhibitors of the mTORC1 Signaling Pathway in MEF (Tsc2-/-, p53-/-) Cells (AID 2660).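 Note: Tsc2 and p53 null MEFs carrying empty vector with compound for 24 h; percent of cells above a phospho-rpS6 to PI ratio cutoff in each well; series mostly up to about 38 µM.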 The procedure, abridged: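 Immunofluorescence qHTS of rpS6 Ser235/236 phosphorylation: MEFs (Tsc2-/-, p53-/-) treated 24 h, 37 C, in DMEM + 10% FBS. Alexa-488 signal normalized to PI count, referenced to rapamycin (7.5 nM) and DMSO; PI cell number recorded for viability.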
(In general: In qHTS, concentration-response curves come from the screen itself.)

Test [2] in a line: High Content Imaging Cell-Based qHTS for Inhibitors of the mTORC1 Signaling Pathway in MEF (Tsc2-/-, p53-/-) Cells (AID 2666).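 Note: percent of cells scored positive for phospho-rpS6 Ser235/236 immunostaining by imaging.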 The procedure, abridged: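 Inhibition of rpS6 phosphorylation is measured by immunofluorescence imaging in empty-vector Tsc2-/-, p53-/- mouse embryonic fibroblasts after 24 hrs compound exposure at 37 degree Celsius. Results are reported as % positive cells per well.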

The nature of test [3]: High Content Imaging Cell-Based qHTS for Inhibitors of the mTORC1 Signaling Pathway in MEF Cells (AID 2667). Note: potency is the fitted concentration of half-maximal effect. The procedure, abridged: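 Fixed-cell imaging of phospho-S6 (Ser235/236, Alexa-488) after 24 hrs of compound treatment at 37 degree Celsius. Signal was normalized to Hoechst, and thresholds from the highest and lowest wells split cells into % active versus % non-active.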

Test [4] is described as follows: Cytometry Cell-Based qHTS for Inhibitors of the mTORC1 Signaling Pathway in MEF cells (AID 2668). Note: potency is the fitted concentration of half-maximal effect. The procedure, abridged: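 Phospho-rpS6 (Ser235/236) immunofluorescence over PI signal, scored as % positive cells using thresholds from 7.5 nM rapamycin and DMSO wells, after 24 h compound exposure of WT-Tsc2-rescued Tsc2-/-, p53-/- MEFs. PI cell count recorded for viability.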

Test [5] addresses DNA polymerase III PolC-type (Bacillus subtilis (strain 168)) (UniProt P13267). The test is described as follows: qHTS Validation Assay for the Inhibitors of DNA Replication in Gram-Positive Bacteria (AID 485295).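 Note: reconstituted holoenzyme with PolC plus beta clamp SSB and primase; PicoGreen fluorescence of double-stranded DNA made on primed circular M13 template; series mostly up to about 57 µM.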 In outline:
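Double-stranded DNA product detected by PicoGreen fluorescence after EDTA quench. Compound incubated with B. subtilis holoenzyme (PolC, beta subunit, SSB, primase) before substrate addition; primed replication of M13Gori with dNTPs and NTPs at room temperature; DMSO defines 0% inhibition.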

Test [6] deals with Ubiquitin carboxyl-terminal hydrolase 2 (Homo sapiens) (UniProt O75604). The test is described as follows: qHTS Validation Assay for Inhibitors of Ubiquitin-specific Protease USP2a Using CHOP2 as the Reporter (AID 463106). The procedure, abridged:
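Inhibition is expressed relative to NEM as the full-inhibition control, with concentration-response curves classed by fit quality, magnitude and activity. Enzyme (USP2 core, 10nM) meets 25nM Ub-CHOP2 after compound preincubation; readings are taken at 60min.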

The nature of test [7]: qHTS Validation Assay to Find Inhibitors of Chronic Active B-Cell Receptor Signaling (AID 485345; active = well fitted curve in the direction sought with a large enough effect in the main read-out, with a control signal flat, not every such curve was filed as active). In outline:
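TMD8 ABC-DLBCL cells with dox-inducible green luciferase–IκBα fusion and red native luciferase; compounds 46 uM–3 nM, 4 h at 37C with doxycycline in 0.5% FBS IMDM. Green/red ratio normalized to basal and 10 uM MG-132.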

The target in test [8] is Tumor susceptibility gene 101 protein (Homo sapiens) (UniProt Q99816). The test is described as follows: qHTS Validation Assay for Iinhibitors of HIV-1 Budding by Blocking the Interaction of PTAP/TSG101 (AID 485342; calls by dose curve). The procedure, abridged: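 Fluorescence polarization of 50 nM FITC-PTAP peptide bound to 10 uM Tsg101 binding domain was read after 20 min room-temperature incubation with compounds, in 10 mM HEPES pH 7.5, 0.15 M NaCl, 0.01% Tween 20.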
Sequence of Tumor susceptibility gene 101 protein (Homo sapiens) (Q99816 whole entry, looked up, the tested form may be a part): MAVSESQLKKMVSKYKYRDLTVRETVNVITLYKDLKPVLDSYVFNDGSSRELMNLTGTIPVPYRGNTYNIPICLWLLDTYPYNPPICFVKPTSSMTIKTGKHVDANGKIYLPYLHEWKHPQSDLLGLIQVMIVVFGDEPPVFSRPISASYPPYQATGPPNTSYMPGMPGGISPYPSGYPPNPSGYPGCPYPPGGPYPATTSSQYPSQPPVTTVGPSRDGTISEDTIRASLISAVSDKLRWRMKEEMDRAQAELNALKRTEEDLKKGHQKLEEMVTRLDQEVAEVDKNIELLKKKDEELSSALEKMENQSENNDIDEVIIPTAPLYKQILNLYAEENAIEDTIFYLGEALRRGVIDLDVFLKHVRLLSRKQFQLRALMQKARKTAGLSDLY

The nature of test [9]: Validation screen for small molecules that induce DNA re-replication in MCF 10A normal breast cells (AID 463097). Note: nearly all actives have a fitted effect of over 60% in size. Note: potency is the fitted concentration of half-maximal effect. The procedure, abridged: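 Read-out is Hoechst total nuclear intensity by fluorescence scanning imager, flagging increased high-DNA-content nuclei. Compounds were incubated with MCF 10A cells for 48 hr (37 C, 5% CO2) before 40 min staining.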

Records with an inconclusive call do not appear. Activity calls are given as the source filed them. Unless noted, calls come from the whole dose curve; as a rule, active = well fitted curve in the direction sought with a large enough effect; inconclusive = small, poorly fitted or top-dose-only effect, or another doubt; inactive = no such curve, though single readings can be large; an effect the other way counts as inactive or inconclusive.

Sequence of DNA polymerase III PolC-type (Bacillus subtilis (strain 168)) (P13267 whole entry, looked up): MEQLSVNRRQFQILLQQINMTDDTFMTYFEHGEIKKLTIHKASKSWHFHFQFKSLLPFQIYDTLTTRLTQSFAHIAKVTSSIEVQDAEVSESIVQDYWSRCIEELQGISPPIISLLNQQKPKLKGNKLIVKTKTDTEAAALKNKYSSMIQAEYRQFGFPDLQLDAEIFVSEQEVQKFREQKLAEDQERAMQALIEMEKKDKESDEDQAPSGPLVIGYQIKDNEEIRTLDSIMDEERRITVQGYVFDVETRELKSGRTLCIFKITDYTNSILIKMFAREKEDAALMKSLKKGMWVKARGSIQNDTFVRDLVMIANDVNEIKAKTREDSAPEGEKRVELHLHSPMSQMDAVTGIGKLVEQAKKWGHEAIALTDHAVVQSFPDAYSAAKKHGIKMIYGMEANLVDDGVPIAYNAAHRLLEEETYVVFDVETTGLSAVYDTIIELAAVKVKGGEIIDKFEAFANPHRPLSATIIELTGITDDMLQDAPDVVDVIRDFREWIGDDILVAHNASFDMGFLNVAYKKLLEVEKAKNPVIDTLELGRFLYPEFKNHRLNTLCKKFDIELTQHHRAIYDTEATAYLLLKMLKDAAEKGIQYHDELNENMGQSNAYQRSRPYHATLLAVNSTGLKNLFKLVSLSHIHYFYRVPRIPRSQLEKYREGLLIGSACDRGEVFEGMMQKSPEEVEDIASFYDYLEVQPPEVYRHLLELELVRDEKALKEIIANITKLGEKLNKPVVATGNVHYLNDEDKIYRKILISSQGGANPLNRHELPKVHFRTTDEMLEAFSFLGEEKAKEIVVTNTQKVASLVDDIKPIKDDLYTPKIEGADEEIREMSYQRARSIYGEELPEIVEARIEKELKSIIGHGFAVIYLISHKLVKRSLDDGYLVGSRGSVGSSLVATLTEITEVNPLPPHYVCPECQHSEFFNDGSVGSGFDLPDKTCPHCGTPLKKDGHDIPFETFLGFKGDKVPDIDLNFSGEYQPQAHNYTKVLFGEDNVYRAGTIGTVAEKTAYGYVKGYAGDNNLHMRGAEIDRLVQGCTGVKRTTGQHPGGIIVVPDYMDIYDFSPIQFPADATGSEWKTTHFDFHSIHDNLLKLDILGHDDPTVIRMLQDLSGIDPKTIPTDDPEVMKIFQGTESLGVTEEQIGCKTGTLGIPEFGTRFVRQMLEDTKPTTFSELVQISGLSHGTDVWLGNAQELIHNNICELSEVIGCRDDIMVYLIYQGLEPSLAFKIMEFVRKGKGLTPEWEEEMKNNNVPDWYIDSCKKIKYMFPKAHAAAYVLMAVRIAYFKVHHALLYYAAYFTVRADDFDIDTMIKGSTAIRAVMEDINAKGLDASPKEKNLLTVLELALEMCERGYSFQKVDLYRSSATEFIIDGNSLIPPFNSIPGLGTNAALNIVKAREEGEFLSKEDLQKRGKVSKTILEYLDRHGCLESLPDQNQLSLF
Sequence of Ubiquitin carboxyl-terminal hydrolase 2 (Homo sapiens) (O75604 whole entry, looked up): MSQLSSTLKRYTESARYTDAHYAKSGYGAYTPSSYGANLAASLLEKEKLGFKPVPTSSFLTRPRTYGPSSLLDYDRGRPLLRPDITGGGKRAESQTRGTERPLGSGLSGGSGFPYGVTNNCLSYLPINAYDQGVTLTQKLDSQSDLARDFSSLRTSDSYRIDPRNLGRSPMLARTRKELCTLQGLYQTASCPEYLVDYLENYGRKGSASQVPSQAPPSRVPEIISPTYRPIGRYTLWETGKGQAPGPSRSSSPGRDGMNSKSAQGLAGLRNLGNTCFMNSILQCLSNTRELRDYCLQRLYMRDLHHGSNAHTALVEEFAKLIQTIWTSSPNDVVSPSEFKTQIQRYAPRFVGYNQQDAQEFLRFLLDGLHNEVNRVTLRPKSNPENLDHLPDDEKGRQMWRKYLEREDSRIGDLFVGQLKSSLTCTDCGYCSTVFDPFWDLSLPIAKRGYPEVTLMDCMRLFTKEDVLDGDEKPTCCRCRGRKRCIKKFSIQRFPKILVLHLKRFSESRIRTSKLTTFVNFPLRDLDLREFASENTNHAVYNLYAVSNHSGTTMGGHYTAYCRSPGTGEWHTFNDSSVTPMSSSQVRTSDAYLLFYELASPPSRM

Consider `CC[n+]1c(/C=C/C=C2/N(C)c3ccccc3C2(C)C)sc2ccccc21`, for which the result in [1] was inactive. Moreover, the Potency entry in test [2] and in test [5] was “inactive” throughout. Further, the values for the Potency in test [3] and in [4] were 52.1 nM (active) and 82.6 nM (active), respectively.
`CN1CC(O)C(O)C(O)C1CO` (stereo not given): the result in [1] and in [7] was inactive. Moreover, the Potency result in test [2], in [3], in test [4], in [6] and in test [5] was “inactive” throughout.
As to `CCCCCCCCCCCCCCCCCCOC[C@H](COP(=O)([O-])OCC[N+](C)(C)C)OC`, the call in [1] and in [8] was inactive. Moreover, the Potency entry in test [2], in [3], in test [4] and in test [6] was “inactive” each time.
Regarding `CC(C)[C@@H]1CC[C@@H](C)C[C@@H]1P(=O)(c1ccccc1)c1ccccc1`, the molecule was called inactive in test [1], in test [8] and in test [7]. For the same molecule, the Potency result in [2], in test [3], in test [4], in test [6] and in [5] was “inactive” each time.
Turning to `Nc1ncnc2c1c(-c1ccc(Oc3ccccc3)cc1)cn2C1CCCC1`, the outcome in [1] and in test [8] was inactive. For the same molecule, the Potency result in test [2], in test [3] and in [6] was “inactive” throughout. Moreover, the Potency in test [9] was 3160 nM (active).
Regarding `Nc1ccc(CCNc2ncnc3c2ncn3C2OC(CO)C(O)C2O)cc1` (stereo not given), the result in test [1] and in [8] was inactive. Further, the Potency result in test [2], in test [3], in test [9], in test [6] and in test [5] was “inactive” each time.
Regarding `NCCS(=O)O`, the result in test [1], in test [8] and in test [7] was inactive. In addition, the Potency entry in test [2], in test [3], in test [9], in [6] and in test [5] was “inactive” each time.
For `N[C@H](C(=O)O)c1cc(O)cc(O)c1`, the outcome in [1], in test [8] and in test [7] was inactive. The Potency result in test [2], in test [3], in test [9] and in test [6] was “inactive” in each case.
Regarding `N[C@@H](CS(=O)O)C(=O)O`, the molecule was classed as inactive in test [1] and in [8]. In addition, the Potency result in [2], in [3], in test [9], in test [6] and in [5] was “inactive” each time.
Take `COc1ccc(-c2cc3ncc(C)n3c(Nc3ncccc3C(N)=O)n2)cc1OC`: the call in test [1] and in test [8] was inactive. Besides, the Potency result in test [2], in test [3], in test [6] and in test [5] was “inactive” in each case.
Turning to `CCCCCC[C@@H]([C@@H](C)O)n1cnc2c(N)ncnc21`, the result in test [1], in test [8] and in test [7] was inactive. For the same molecule, the Potency entry in test [2], in test [3], in test [9], in [6] and in test [5] was “inactive” throughout.
For the molecule `NCCNS(=O)(=O)c1cccc2c(Cl)cccc12`, the outcome in test [1] and in test [8] was inactive. Moreover, the Potency entry in test [2], in test [9], in test [6] and in test [5] was “inactive” throughout. Moreover, the Potency in [3] is 16500 nM (active).
For `Cc1ccc([N+](=O)[O-])cc1S(=O)(=O)N(C)C`, the result in test [1] and in test [8] was inactive. The Potency entry in test [2], in test [3], in test [9], in [6] and in test [5] was “inactive” in each case.
`CCC1(O)CC2CN(CCc3c([nH]c4ccccc34)[C@@](C(=O)OC)(c3cc4c(cc3OC)N(C=O)C3[C@]45CCN4CC=C[C@@](CC)([C@@H](OC(C)=O)[C@]3(O)C(=O)OC)[C@H]45)C2)C1` (stereo not given in full): the outcome in [1] and in test [8] was inactive. In addition, the Potency result in [2], in [3], in [6] and in test [5] was “inactive” throughout. For the same molecule, the Potency in test [9] is 44.7 nM (active).
For `NC1CONC1=O` (stereo not given), the molecule was called inactive in test [1] and in test [8]. Moreover, the Potency entry in test [2], in test [3], in test [9] and in [6] was “inactive” in each case.
In the case of `Nc1ccc2c3c(cccc13)C(=O)NC2=O`, in test [1], the outcome was inactive. The Potency entry in [2], in test [3], in test [9] and in test [5] was “inactive” in each case.
As for `CC[C@@H]1Cc2cc(O)ccc2C2=C1c1ccc(O)cc1C[C@H]2CC`, the molecule was classed as inactive in test [1] and in test [8]. Moreover, the Potency result in [2], in [3], in [6] and in test [5] was “inactive” each time.
As for `CCOC(=O)C12CC1/C(=N/O)c1ccccc1O2` (stereo not given), the molecule was classed as inactive in [1], in test [8] and in test [7]. Besides, the Potency entry in [2], in test [3], in [9], in test [6] and in test [5] was “inactive” throughout.
`CC(N)(Cc1ccc(O)cc1)C(=O)O` (stereo not given): the molecule was called inactive in test [1], in test [8] and in test [7]. For the same molecule, the Potency result in test [2], in [3], in test [9], in test [6] and in test [5] was “inactive” each time.
Turning to `CN1CCc2cc(Cl)c(O)cc2[C@@H](c2ccccc2)C1`, the call in [1] and in test [8] was inactive. For the same molecule, the Potency entry in [2], in test [3], in test [6] and in test [5] was “inactive” throughout.
Turning to `C=C(C)C1CC=C(C(=O)O)CC1` (stereo not given), the call in test [1], in test [8] and in [7] was inactive. The Potency result in test [2], in [3], in test [9], in test [6] and in [5] was “inactive” throughout.
Turning to `CC1=C(/C=C/C(C)=C/C=C/C(C)=C\C(=O)O)C(C)(C)CCC1`, the call in test [1] and in test [8] was inactive. The Potency entry in test [2], in test [3], in [9], in [6] and in test [5] was “inactive” in each case.
`N[C@H](C(=O)O)[C@H](O)C(=O)O`: the molecule was called inactive in [1], in test [8] and in test [7]. Also, the Potency result in test [2], in test [3], in [9], in test [6] and in [5] was “inactive” in each case.
Take `CN1C2CCC1CC(OC(c1ccccc1)c1ccccc1)C2` (stereo not given): the result in test [1], in [8] and in test [7] was inactive. The Potency entry in test [2], in test [3], in test [9], in test [6] and in test [5] was “inactive” each time.
In the case of `CCN(CC)CCCCCCCCOC(=O)c1cc(OC)c(OC)c(OC)c1`, the call in [1] and in test [8] was inactive. Further, the Potency entry in test [2], in [3], in [9], in test [6] and in [5] was “inactive” throughout.
As to `Cc1ccccc1/C=C/C1=NCCN1`, the molecule was classed as inactive in [1] and in [8]. Also, the Potency result in test [2], in [3], in [6] and in [5] was “inactive” throughout.
Consider `O=[N+]([O-])c1cccc2c(Br)[nH]nc12`, for which the result in [1], in test [8] and in test [7] was inactive. In addition, the Potency entry in test [2], in [3], in test [9], in test [6] and in test [5] was “inactive” throughout.
In the case of `CC(C)C[C@H](NC(=O)[C@H](O)[C@H](N)Cc1ccccc1)C(=O)O`, the call in [1], in test [8] and in test [7] was inactive. The Potency result in test [2], in test [3], in [9], in test [6] and in test [5] was “inactive” each time.
